In the library only some 4.5% were active in any assay of this set; here they are far more common.
hcDAF-12 act – H. contortus DAF-12 nuclear receptor activators, primary screen, cell-based, luminescence, HEK293, lit1-tk-luc reporter; HEK293 hcDAF-12 lit1-tk-luc reporter; 0% DMSO, 100% Δ7-dafachronic acid; activation, % at 6.8 µM; actives 1.4% (n = 370,000); AID 652067, 2013;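 active = activation above the mean of all tested compounds plus 3 SD, cut at about 5.5% in these data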;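 note: 100% = response to 3 µM Δ7-dafachronic acid high control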
DAX1 inh-1 – DAX1 (NR0B1) inhibitors, primary screen, cell-based, HEK293, Gal4-DAX1, luciferase luminescence; HEK293 Gal4-DAX1 luciferase reporter; inhibition, % at 6.75 µM; actives 0.99% (n = 340,000);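 active = inhibition above the mean over all tested compounds plus 3 SD, cut at about 4.2% in these data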;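 note: 0% = DAX1-transfected cells with DMSO and 100% = empty-vector control cells with DMSO; inhibition shows as a rise in luminescence from relieved DAX1 repression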
Target sequence (P51843 207-470 limits assumed): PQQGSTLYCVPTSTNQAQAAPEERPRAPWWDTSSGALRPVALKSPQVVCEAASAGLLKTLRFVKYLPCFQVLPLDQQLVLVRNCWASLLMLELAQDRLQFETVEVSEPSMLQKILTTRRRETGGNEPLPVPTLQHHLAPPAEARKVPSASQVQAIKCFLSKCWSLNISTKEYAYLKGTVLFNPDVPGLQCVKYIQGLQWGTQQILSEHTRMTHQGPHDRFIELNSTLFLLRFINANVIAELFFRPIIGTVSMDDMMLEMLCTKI
ssDAF-12 act – S. stercoralis DAF-12 nuclear receptor activators, primary screen, cell-based, luminescence, HEK293, GRIP1 co-expression, lit1-tk-luc; Nuclear hormone receptor DAF-12 (Strongyloides stercoralis); HEK293 ssDAF-12/GRIP1 lit1-tk-luc reporter; % of 3 µM dafachronic acid response; activation, % at 6.8 µM; actives 1% (n = 370,000);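 active = activation above the mean over all tested compounds plus 3 SD, cut at about 0.9% in these data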;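 note: 0% = DMSO-only wells and 100% = 3 µM delta7-dafachronic acid wells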
DAX1 inh-2 – DAX1 (NR0B1) inhibitors on StAR promoter, primary screen, cell-based, luminescence, SF-1 (NR5A1), full-length DAX-1 | HEK293T StAR-luciferase reporter, SF-1/DAX-1 repression relief | inhibition, % at 6.8 µM | actives 1.1% (n = 370,000);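 active = inhibition above the mean over all tested compounds plus 3 SD, cut at about 3.6% in these data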;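 note: 0% = DAX-1 cells with DMSO and 100% = cells lacking DAX-1 with DMSO; higher inhibition means more luminescence from relief of DAX-1 repression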
GAA850 FXN act – FXN promoter activators, primary screen, cell-based, luciferase luminescence, HEK293 lucGAA850 | HEK293 lucGAA850 FXN promoter luciferase reporter, 24 h; percent of 10 µM SAHA response | activation, % at 6 µM | actives 0.56% (n = 360,000) | AID 540364, 2011;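 active = activation above the average of all compounds screened plus 3 SD, cutoff fixed separately per campaign, cut at about 7.5% in these data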;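 note: 0% = DMSO wells and 100% = 10 µM SAHA wells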
hgDAF-12 ag – H. glycines DAF-12 receptor agonists, primary screen, cell-based, luminescence, HEK293, GAL4 fusion, UAS-luciferase; AID 687014, 2013; Nuclear hormone receptor DAF-12 (Heterodera glycines), GAL4 fusion; activation, % at 6.8 µM; HEK293 GAL4-hgDAF12 UAS-luciferase reporter, agonist luminescence; normalized to butyrate control; actives 1.8% (n = 370,000);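 active = activation above a cutoff set at the mean of all screened compounds plus 3 SD, cut at about 10% in these data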;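 note: 0% = DMSO wells and 100% = sodium butyrate wells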
An asterisk follows results filed as active; nt = no result shown.

SMILES	hcDAF-12 act	DAX1 inh-1	ssDAF-12 act	DAX1 inh-2	GAA850 FXN act	hgDAF-12 ag
COc1cc(O)c2c(c1)/C=C/C[C@H](O)[C@H](O)[C@@H](O)/C=C/C[C@H](C)OC2=O	-2	nt	0	1	nt	0
CCC(=Nc1cccc(C(F)(F)F)c1)c1c(O)n(C)c(=O)n(C)c1=O	0	4.5*	-1	0	0	0
CO[C@H]([C@H](C)/C=C/N(C)C=O)[C@@H](C)C(=O)CC[C@H](C)[C@H](O)[C@H](C)[C@H]1OC(=O)/C=C/C(C)=C/[C@H](O)[C@H](OC)C[C@@H]2C=CC[C@@H](C[C@H](OC)[C@@H](CO)[C@@H](OC)C[C@@H](OC)[C@@H]1C)O2	-1	nt	-1	nt	nt	-9
c1ccc2c(c1)-c1cccc3cccc-2c13	0	5.3*	-1	1	-2	0
O=C(NCCN1CCC2(CC1)C(=O)NCN2c1ccccc1)C(c1ccccc1)c1ccccc1	-2	nt	-1	1	nt	0
COc1ccc(-n2nc(C(=O)NCC(=O)N3CCC4(CC3)OCCO4)c3ccccc3c2=O)cc1	5.8*	1	-1	1	4	8
CCOc1cc(/C=C2\C(=O)NC(=O)N(C)C2=O)cc([N+](=O)[O-])c1O	0	13*	-2	0	2	4
COc1ccc(-c2nc3ccccc3c(=O)o2)cc1	5.9*	0	0	2	1	6
O=c1[nH]c(=O)n(-c2cccc(F)c2)c(O)c1/C=C1\C=Nc2ccccc21	5.7*	1	0	0	0	1
Nc1c(Br)cc2c3c(cccc13)-c1ccccc1-2	3	nt	0	-1	nt	-3
C=CCn1c(O)c(C(CC)=NCc2ccco2)c(=O)[nH]c1=O	0	4.9*	0	0	1	0
CN1C2(C)c3ccccc3C1(c1ccccc1)c1ccccc12	0	nt	-1	-1	nt	-3
Cc1cccc2c1=NC(=O)/C(=C/c1c(O)[nH]c(=O)[nH]c1=O)C=2	5	1	0	0	5	0
CC[C@@H](O)C[C@H]1CCC[C@@]2(C[C@@H]3OC(=O)/C=C/[C@@](C)(O)[C@@H](O)[C@H](C)[C@@H](O)[C@H](OC4CCC(N(C)C)C(C)O4)[C@@H](O)[C@](C)(O)CCCCC/C=C/[C@@H]4CC(C)(C)O[C@@]4(O)C[C@H](O2)[C@H]3C)O1 (stereo partly specified)	-5	-5	-2	-5	-10	-12
C=CCc1ccc(OC)cc1	2	4.5*	-2	0	0	4
CC1CCN(CC(=O)c2ccccc2Cl)CC1	4	2	0	1	4	11*
C/C(=N\NC(=S)Nc1ccccc1)c1c(O)n(C)c(=O)n(C)c1=O	4	1	0	1	5	11*
C/C(=N\NC(=O)c1ccccc1)c1c(O)n(Cc2ccccc2)c(=O)[nH]c1=O	3	nt	-1	1	4	11*
Nc1c2c(nc3ccccc13)CCN(Cc1ccccc1)C2	6.1*	1	0	0	1	4
COC(=O)c1c(C)[nH]c(C(=O)C(Cc2ccccc2)N(C)C)c1C (stereo unspecified)	6.4*	0	0	0	2	2
N#Cc1ccc(NC(=S)N2Cc3ccc(Br)cc3-n3nncc3C2)cc1	-2	nt	-1	-1	nt	-3
CCOC(=O)[C@]12Cc3cc(OC)ccc3[C@H]1N(C1CCCCC1)C(=O)c1cc(OC)ccc12	-2	nt	-1	-1	nt	0
CC(N)Cc1c[nH]c2ccc(Cl)cc12 (stereo unspecified)	1	0	0	-1	-1	1
COc1ccc2cc(C(=O)C3CCCN(C4CCOCC4)C3)ccc2c1 (stereo unspecified)	3	1	-2	4.4*	1	-3
Cc1cccc2nc(-c3ccccc3)c(-c3ccc(CN4CCC(n5c(=O)[nH]c6cc(Cl)ccc65)CC4)cc3)nc12	-1	nt	-1	-1	nt	-1
SMILES	hcDAF-12 act	DAX1 inh-1	ssDAF-12 act	DAX1 inh-2	GAA850 FXN act	hgDAF-12 ag
O=C(O)[C@H]1NC[C@H]2C[C@H]21	-1	4.8*	0	0	0	2
Cc1ccccc1CCC[C@H](CC1CCCCC1)CN(C)C(=O)Oc1ccccc1	-2	nt	0	-1	nt	2
CC1CCCN(CC(=O)c2ccc(Cl)c(Cl)c2)C1 (stereo unspecified)	-1	1	-1	2	0	2
Cc1cc(/C=C2\C(=O)NC(=O)N(c3cccc(Br)c3)C2=O)c(C)n1C	0	2	-1	0	1	0
Nc1ccc(Cl)c(Cl)c1	0	0	1.1*	0	0	2
Fc1cccc(F)c1-c1nc(-c2ccc(Cl)cc2)no1	3	2	1.8*	0	5	8
O=c1[nH]c(=S)[nH]c(O)c1/C=C1/C=c2ccccc2=N1	5.8*	3	0	0	2	3
COc1cc(C(=O)N2C[C@H]3C[C@@H](C2)c2cccc(=O)n2C3)cc(OC)c1OC	-1	4.9*	0	0	2	1
N#CC1=C(N)Oc2c(c(=O)sc3ccccc23)C1c1cccnc1 (stereo unspecified)	0	-1	-2	4.1*	-4	0
N#CC1=C(N)Oc2c(c(=O)oc3ccccc23)C1c1ccncc1 (stereo unspecified)	-2	0	-2	-1	5	0
c1cncc(-c2ccc3n2Cc2cnnn2-c2ccccc2-3)c1	-3	nt	-2	-1	nt	2
O=[N+]([O-])/C=C/c1c(Cl)cccc1Cl	1	-2	-1	2	9.0*	0
CSC(=Nc1ccccc1)c1c(O)n(C)c(=O)n(C)c1=O	5.7*	0	-1	0	-2	4
O=C(Nc1ccc(Cl)cc1)Nc1nccs1	2	-1	0	-2	-1	11*
C/C=C(\C)C(=O)N[C@@H](c1ccccc1)[C@@H](O)C(=O)O[C@H]1C[C@@]2(O)[C@@H](OC(=O)c3ccccc3)C3[C@](C)(C(=O)[C@H](O)C(=C1C)C2(C)C)[C@@H](O)C[C@H]1OC[C@@]31OC(C)=O (stereo partly specified)	-1	-5	-2	-4	-8	-2
O=c1[nH]c2cc(Cl)ccc2n1C1CCN(Cc2ccc(-c3nc4ccc(F)cc4nc3-c3ccccc3)cc2)CC1	2	nt	-2	-1	nt	0
Cc1ccc(N2C(=O)/C(=C/N3CCN(C(=O)c4ccco4)CC3)C(=O)NC2=S)cc1C	0	1	-1	0	0	0
O=c1c([N+](=O)[O-])cn(O)cc1[N+](=O)[O-]	1	4.4*	-1	-1	0	5
COc1ccc(C)cc1NC(=O)N1CCC2(CC1)OCCO2	0	0	-1	0	1	-2
COc1ccc(-c2cc(=O)c3c(OC)c(OC)c(OC)cc3o2)cc1	-4	-3	-2	-2	1	0

From PubChem BioAssay
